High-throughput results from PubChem BioAssay.
Only some compounds are listed: those with a hit (about 2.4% of all), similar ones and a draw of the others.
D2 PAM-1: positive allosteric modulators of human D2 dopamine receptor. P14416. HEK293 T-REx D2, calcium flux, EC20 dopamine potentiation. AID 485347. actives 0.34% (n = 340,000). potentiation, % at 10 µM;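 active = potentiation over 3 SD above the plate norm, cut at about 30% in these data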; note: 0% is about no effect
Target sequence (P14416 whole entry, looked up): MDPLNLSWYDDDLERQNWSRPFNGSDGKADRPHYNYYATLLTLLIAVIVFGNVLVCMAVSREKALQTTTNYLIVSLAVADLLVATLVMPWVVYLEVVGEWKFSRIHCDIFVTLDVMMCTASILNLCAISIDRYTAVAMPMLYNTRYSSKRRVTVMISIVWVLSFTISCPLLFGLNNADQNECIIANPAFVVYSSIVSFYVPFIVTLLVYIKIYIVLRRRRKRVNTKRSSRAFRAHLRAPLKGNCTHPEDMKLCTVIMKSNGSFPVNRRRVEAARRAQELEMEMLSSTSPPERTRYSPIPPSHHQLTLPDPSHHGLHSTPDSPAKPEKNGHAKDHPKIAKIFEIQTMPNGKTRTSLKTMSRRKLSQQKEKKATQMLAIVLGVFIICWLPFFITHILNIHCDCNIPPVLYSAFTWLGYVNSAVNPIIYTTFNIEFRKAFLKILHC
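Potentiation of an EC20 dopamine calcium response measured kinetically over 180 s, after a preceding 180 s compound-only read flagging agonists. Cells: inducible Hek293 Trex D2 line, 4000/well, cultured overnight at 30 C before dye loading.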
D2 ag-1: D2 dopamine receptor (human) agonism; HEK293 T-REx D2 cells, calcium flux agonist mode; activation, % at 2 µM; actives 0.53% (n = 340,000); AID 485358;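 active = activation over 3 SD above normal in the single-dose calcium agonist read, cut at about 30% in these data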; note: 0% is about no effect
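In this primary screen, compounds producing a positive calcium signal within 180 s of addition to tetracycline-induced, force-coupled HEK293 Trex D2 cells are flagged; cells are dye-loaded with a no-wash calcium kit beforehand.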
D2 antagonist: antagonizes the human D2 dopamine receptor; P14416; HEK293 TREx D2 cells, calcium flux, dopamine EC80; inhibition, % at 10 µM; actives 2% (n = 340,000); in the data active = inhibition above about 30%; inactive = below that, where a call was filed; note: 0% is about no effect
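Calcium mobilization kinetics were recorded at 1 s intervals in tetracycline-induced HEK293 T-REx D2 cells, first for 180 s after compound addition and then 180 s after EC80 dopamine.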
D2 ag-2: activates the human D2 dopamine receptor; DiscoveRx PathHunter D2 beta-arrestin, luminescence, 90 min; 100% = 57 uM dopamine signal; activation, % (no concentration beside the values); P14416; actives 0.084% (n = 360,000); in the data active = activation above about 40%; inconclusive = between about 15% and that limit
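DiscoveRx PathHunter D2 beta-arrestin cells (2,100/well) attached overnight, then compound-stimulated 90 min at 37 C in HBSS/10 mM HEPES/0.1% Tween-20 buffer; beta-galactosidase complementation read by luminescence after 1 h at ambient temperature. Dopamine 57 uM final (EC100) as control.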
D2 PAM-2: human D2 receptor positive allosteric modulation | DiscoveRx D2 beta-arrestin cells, luminescence, 90 min; 100% = 57 uM dopamine signal | actives 0.23% (n = 360,000) | AID 624464 | potentiation, % (concentration not given with the values) | P14416; in the data active = potentiation above about 50%; inconclusive = mostly about 30% to 49%
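D2 cells co-treated with compound plus 50 nM dopamine (EC20) for 90 min at 37 deg C to detect potentiation. Beta-arrestin recruitment was read as enzyme-fragment luminescence after 1 h at ambient temperature. Full response was set by 57 uM dopamine.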
An asterisk follows results filed as active.

Screening COc1ccc(Cl)cc1NS(=O)(=O)c1cccc(C(=O)NCC(c2ccco2)N(C)C)c1 (stereo not given) returned D2 PAM-1 -19.1, D2 ag-1 0.3, D2 antagonist 60.4*, D2 ag-2 -2.9 and D2 PAM-2 -42.8.
`Cc1cc(C)cc(N=Cc2[nH]c3ccc(Br)c(Cl)c3c2O)c1` gave D2 PAM-1 -4.5, D2 ag-1 33.8*, D2 antagonist -4.2, D2 ag-2 5.9 and D2 PAM-2 -12.4.
For Cc1ccc(CNC(=O)CCc2nnc3n(C)c(=O)c4sccc4n23)cc1 the results were D2 PAM-1 -3.7 and D2 ag-1 0.3.
Screening O=C(N1CCOCC1)n1cnc2ccccc21 returned D2 PAM-1 51.4*, D2 ag-1 -2.1, D2 antagonist -6.4, D2 ag-2 -3.4 and D2 PAM-2 1.9.
Screening C[C@H](NC(=O)c1ccccc1)C(=O)N1CCN(c2ccccc2)CC1 returned D2 PAM-1 -2.6, D2 ag-1 -0.3, D2 antagonist 30.4*, D2 ag-2 0.8 and D2 PAM-2 -2.8.
O=C(NNC(=S)Nc1ccccc1Cl)c1ccccc1Br was read as D2 PAM-1 0.8, D2 ag-1 0.7, D2 antagonist 53.4*, D2 ag-2 -9.9 and D2 PAM-2 -33.6.
C=C(C)C(=O)Nc1cccc(C2=NOC3(C2)C[C@@H](C(N)=O)N(C(=O)c2ccc(OC)cc2)C3)c1 (stereo not given in full) was read as D2 PAM-1 -5.8, D2 ag-1 -0.1, D2 antagonist 7.7, D2 ag-2 -2.1 and D2 PAM-2 -6.1.
CCS(=O)(=O)c1ccccc1C(=O)NC1CCCc2ccccc21 (stereo not given) was read as D2 PAM-1 7.2, D2 ag-1 -1.8, D2 antagonist 12.0, D2 ag-2 2.8 and D2 PAM-2 -5.5.
COc1ccc(CCC(C)NCc2ccccc2OC)cc1 (stereo not given) was read as D2 PAM-1 -7.4, D2 ag-1 0.6, D2 antagonist -15.7, D2 ag-2 -6.3 and D2 PAM-2 -1.7.
Screening Cn1c(CN2CCCCC2)c(C#N)c2ccccc21 returned D2 PAM-1 -22.9, D2 ag-1 -0.8, D2 antagonist 45.6*, D2 ag-2 -3.9 and D2 PAM-2 -21.7.
Screening COc1cccc(C(=O)NCCSc2c(-c3ccc(F)cc3)[nH]c3ccccc23)c1OC returned D2 PAM-1 10.9 and D2 ag-1 0.2.
Screening O=C(C1COc2ccccc2O1)N1CCN(c2nc3ccc(F)cc3s2)CC1 (stereo not given) returned D2 PAM-1 -1.3 and D2 ag-1 -0.1.
CC(C)c1ccc(NC(=O)c2ccc(F)c(S(=O)(=O)N3CCc4ccccc4C3)c2)cc1 was read as D2 PAM-1 -0.1 and D2 ag-1 1.5.
For Cc1cc(SCC(=O)NCc2ccc(Cl)cc2)nc(=O)[nH]1 the results were D2 PAM-1 -6.7 and D2 ag-1 1.8.
For CS(=O)(=O)N1CCCc2cc(C(=O)Nc3cccc(C(F)(F)F)c3)ccc21 the results were D2 PAM-1 -10.1 and D2 ag-1 -0.6.
CCOC(=O)c1cc(C)[nH]c(=O)c1C#N was read as D2 PAM-1 7.2, D2 ag-1 0.1, D2 antagonist -17.1, D2 ag-2 -0.8 and D2 PAM-2 62.1*.
`CCCCC1CCC(C(=O)Nc2ccccc2N2CCOCC2)CC1` (stereo not given) gave D2 PAM-1 10.9, D2 ag-1 0.9, D2 antagonist 33.1*, D2 ag-2 -1.1 and D2 PAM-2 17.3.
Screening Cc1ccccc1NC(=O)Cc1nc(COC(=O)COc2ccccc2C(C)C)cs1 returned D2 PAM-1 5.0, D2 ag-1 1.7, D2 antagonist 28.9, D2 ag-2 -3.0 and D2 PAM-2 -0.8.
For CCc1ccccc1NC(=O)Cn1ccn(-c2cc(C)cc(C)c2)c(=O)c1=O the results were D2 PAM-1 -1.2 and D2 ag-1 -1.1.
Screening CC(C)c1ccc(NC(=O)Cc2cn(C)c3ccccc23)cc1 returned D2 PAM-1 -7.8, D2 ag-1 -0.1, D2 antagonist 48.8*, D2 ag-2 -4.0 and D2 PAM-2 -9.2.
COc1cccc(NC(=O)c2csc3c2CCCCC3)c1 was read as D2 PAM-1 -1.7 and D2 ag-1 2.4.
Cc1cccc(C(=O)O/N=C(/c2ccccc2)c2ccncc2)c1 was read as D2 PAM-1 12.5, D2 ag-1 -1.8, D2 antagonist 0.3, D2 ag-2 inconclusive and D2 PAM-2 63.4*.
For O=C(CCn1c(=O)sc2ccccc21)NCc1ccccc1 the results were D2 PAM-1 -18.6, D2 ag-1 0.0, D2 antagonist 20.5, D2 ag-2 -3.8 and D2 PAM-2 -10.9.
Clc1ccc(SCCOCCN2CCCCC2)cc1 was read as D2 PAM-1 -25.8, D2 ag-1 0.3, D2 antagonist -12.2, D2 ag-2 -1.3 and D2 PAM-2 -20.7.
Screening CCC(=O)N1c2ccc(S(=O)(=O)CCC(=O)NCCC3=CCCCC3)cc2CC1C (stereo not given) returned D2 PAM-1 -14.2, D2 ag-1 -0.4, D2 antagonist 30.9*, D2 ag-2 -0.1 and D2 PAM-2 -34.6.
COc1ccc(/C=C(\C#N)C(=O)OC2CCOC2=O)cc1 (stereo not given) was read as D2 PAM-1 6.7, D2 ag-1 0.0, D2 antagonist 33.4*, D2 ag-2 -1.4 and D2 PAM-2 -14.8.
COc1ccc(S(=O)(=O)Nc2ccc(N3CCOCC3)cc2)cc1Br was read as D2 PAM-1 5.3, D2 ag-1 0.0, D2 antagonist 30.5*, D2 ag-2 -0.4 and D2 PAM-2 -35.9.
O=C(Cc1cn2ccsc2n1)OCc1nc2ccccc2s1 was read as D2 PAM-1 -9.8, D2 ag-1 -1.3, D2 antagonist -5.8, D2 ag-2 -2.0 and D2 PAM-2 -34.8.
For CNC(=S)N1CCC(NC(=O)C23CC4CC(CC(C4)C2)C3)CC1 the results were D2 PAM-1 -3.7, D2 ag-1 0.3, D2 antagonist 6.3, D2 ag-2 4.5 and D2 PAM-2 -3.2.
`CCN(CC)CCNC(=O)c1ccc(NC(=O)c2c(C)nn(-c3ccc(F)cc3)c2Cl)cc1` gave D2 PAM-1 -12.4, D2 ag-1 0.1, D2 antagonist 40.9*, D2 ag-2 -2.6 and D2 PAM-2 -16.3.
For CCN1CCN(CCC(=O)Nc2ccccc2OC)CC1 the results were D2 PAM-1 0.6, D2 ag-1 -0.8, D2 antagonist -5.4, D2 ag-2 -2.3 and D2 PAM-2 -16.0.
`COCc1c(C(=O)N/N=C\c2cccs2)nnn1-c1nonc1N` gave D2 PAM-1 5.1, D2 ag-1 1.0, D2 antagonist 4.6, D2 ag-2 -1.1 and D2 PAM-2 -2.7.
